PMC6212833
In all, about 2,000 compounds went through this assay and about 15 (0.8%) showed an effect of 50% or more. This is one part of a sample in which strong results are shown more often than they occur.

Test system: Balamuthia mandrillaris (ATCC PRA-291) trophozoites, axenic culture
Experiment: primary screen, percent inhibition; higher = more effect of the substance;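 note: 0% = vehicle wells and 100% = lysate wells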
Settings: 20 µM
Description: Screening of a clinically approved library of compounds, compiled by the Small Molecule Discovery Center (SMDC) at the UCSF, was completed at 20 µM in 0.2% DMSO. All 2,177 drugs in the library were stored as 10 mM stocks dissolved in 100% DMSO (Sigma-Aldrich) at −20°C. B. mandrillaris amoebae were resuspended in axenic medium and distributed into opaque 384-well plates (Corning) at a density of 3,000 amoebae per well using a BioMek NX liquid handler. Negative-control wells were treated with vehicle only (0.2% DMSO in axenic medium), and positive-control wells simulating total destruction of amoebae were seeded with amoeba lysate generated by 3 consecutive freeze-thaw cycles. Following 72 h of incubation, 30 µl of CellTiter Glo reagent (CTG; Promega) was added to each well. The luminescence was measured with a Promega GloMax-Multi+ plate reader at 2, 4, and 8 h after CTG addition. […] The B-score, representing a plate-based statistical approach for correcting row, column, and edge effects, was also calculated for each compound in the library (75).

SMILES	% Inhibition
NC[C@H]1O[C@H](O[C@H]2[C@H](O)[C@@H](O[C@H]3O[C@H](CO)[C@@H](O)[C@H](N)[C@H]3O)[C@H](N)C[C@@H]2N)[C@H](O)[C@@H](O)[C@@H]1O	16%
CC(=O)OCC(=O)[C@@]1(O)CCC2C3CCC4=CC(=O)C=C[C@]4(C)[C@@]3(F)[C@@H](O)C[C@@]21C (stereo partly drawn)	15.9%
CC(CC(C(N)=O)(c1ccccc1)c1ccccc1)N(C)C (stereo not drawn)	14.2%
CC[N+](CC)(CC(=O)Nc1c(C)cccc1C)Cc1ccccc1	14%
CC(C)OC(=O)CCC/C=C\C[C@@H]1[C@@H](CC[C@@H](O)CCc2ccccc2)[C@H](O)C[C@@H]1O	12.8%
Cc1cc(-c2ccc(/N=N/c3ccc4c(S(=O)(=O)O)cc(S(=O)(=O)O)c(N)c4c3O)c(C)c2)ccc1/N=N/c1ccc2c(S(=O)(=O)O)cc(S(=O)(=O)O)c(N)c2c1O	73.9%
Cc1cccc(C)c1NC1=NCCCS1	8.96%
C=Cc1c(C)c2[n]3c1C=C1C(C)=C(CC)C4=[N+]1[Cu]31[n]3c(c(C)c(C(=O)O)c3=C(CC(=O)O)C3=[N+]1C(=C2)C(C)C3CCC(=O)O)=C4 (stereo not drawn)	-2.1%
CO/N=C(\C(=O)N[C@@H]1C(=O)N2C(C(=O)O)=C(CSc3nc(=O)c(=O)[nH]n3C)CS[C@@H]12)c1csc(N)n1	13.4%
CCN(CC)C(=O)C1CN2CCc3cc(OC)c(OC)cc3C2CC1OC(C)=O (stereo not drawn)	18.9%
Cn1c(=O)c2nc[nH]c2n(C)c1=O [88704-L9]	8.85%
CO/N=C(\C(=O)N[C@@H]1C(=O)N2C(C(=O)O)=C(COC(N)=O)CS[C@H]12)c1ccco1	11.5%
C=CC1=C(C(=O)O)N2C(=O)[C@@H](NC(=O)/C(=N\OCC(=O)O)c3csc(N)n3)[C@H]2SC1	6.01%
CCN(CC)CCOC(=O)C(Cc1cccc2ccccc12)CC1CCCO1 (stereo not drawn)	24.5%
CC(=O)[C@H]1CC[C@H]2[C@@H]3CC=C4C[C@@H](OC(=O)CCC(=O)O)CC[C@]4(C)[C@H]3CC[C@]12C	-6.88%
Cc1c(NC(=O)c2cccnc2)c(=O)n(-c2ccccc2)n1C	70.2%
CC[C@@H](C(=O)[C@@H](C)[C@@H](O)[C@H](C)[C@@H]1O[C@@H]([C@@H](CC)C(=O)O)CC[C@@H]1C)[C@H]1OC2(C=C[C@@H](O)[C@]3(CC[C@@](C)([C@H]4CC[C@](O)(CC)[C@H](C)O4)O3)O2)[C@H](C)C[C@@H]1C (stereo partly drawn)	19.1%
NC(=O)[C@@H]1CCCN1C(=O)[C@H](Cc1cnc[nH]1)NC(=O)[C@@H]1CCC(=O)N1	9.33%
CC(C)/N=C(N)/N=C(\N)Nc1ccc(Cl)cc1 [131550-L2]	9.42%
CC1OC1P(=O)(O)O (stereo not drawn) [131204-L2]	12.9%

SMILES	% Inhibition
O=C(O)C[C@H](O)C[C@H](O)/C=C/c1c(C2CC2)nc2ccccc2c1-c1ccc(F)cc1	15.5%
COc1cc(N)c(Cl)cc1C(=O)N[C@@H]1CCN(CCCOc2ccc(F)cc2)C[C@@H]1OC	1.93%
CC1(C)O[C@]2(C)CC[C@H]1CC2	17.9%
CC1(C)C(C=C(Cl)Cl)C1C(=O)OCc1cccc(Oc2ccccc2)c1 (stereo not drawn)	13.4%
Cc1ccc(S(=O)(=O)NC(=O)NN2CC3CCCC3C2)cc1 (stereo not drawn)	10.2%
CN(C)C(=O)Oc1cc(OC(=O)N(C)C)cc(C(O)CNC(C)(C)C)c1 (stereo not drawn) [255708-L4]	12%
O=C(O)COC(=O)Cc1ccccc1Nc1c(Cl)cccc1Cl	-10.4%
O=C(NCCCN1CCOCC1)c1ccc(Cl)cc1	17.5%
C[C@H](CCC(=O)O)[C@H]1CCC2C3C(=O)CC4CC(=O)CC[C@]4(C)C3CC(=O)[C@@]21C (stereo partly drawn)	17.3%
CC(C)/N=C(N)/N=C(\N)Nc1ccc(Cl)cc1 [131550-L3]	10.7%
C[C@@H](O)[C@H]1C(=O)N2C(C(=O)O)=C(S[C@@H]3CN[C@H](C(=O)Nc4cccc(C(=O)O)c4)C3)[C@H](C)[C@H]12	10.5%
COc1ccc2cc3[n+](cc2c1OC)CCc1cc2c(cc1-3)OCO2	29.8%
CCCCC(F)(F)[C@@]1(O)CC[C@H]2[C@@H](CC(=O)[C@@H]2CCCCCCC(=O)O)O1	20.6%
CC(CCc1ccc(O)cc1)NCC(O)c1ccc(O)cc1 (stereo not drawn)	-1.52%
CCC(COC(=O)c1cc(OC)c(OC)c(OC)c1)(c1ccccc1)N(C)C (stereo not drawn)	17.5%
C#C[C@]1(OC(C)=O)CCC2C3CCC4=C/C(=N/O)CCC4C3CC[C@@]21CC (stereo partly drawn)	19.6%
Cc1cc2nc3c(=O)[nH]c(=O)nc-3n(C[C@H](O)[C@H](O)[C@H](O)CO)c2cc1C	14.9%
CC1(C)S[C@@H]2[C@H](NC(=O)[C@H](NC(=O)N3CCN(S(C)(=O)=O)C3=O)c3ccccc3)C(=O)N2[C@H]1C(=O)O	18.9%
CN/C(=C\[N+](=O)[O-])NCCSCc1csc(CN(C)C)n1	23.7%
